Data on 23 molecules can be found in PMC4336329 (PLoS ONE, 2015).

The campaign covered roughly 310,000 compounds. About 2,200 (0.71%) showed an effect of 50% or more. The effect is printed as a negative number. The sample holds strong results, similar compounds and a random draw of the others, so the mix is not that of the screen.

Sequence of human ether-à-go-go-related gene (hERG) potassium channel (Q12809 whole entry, looked up): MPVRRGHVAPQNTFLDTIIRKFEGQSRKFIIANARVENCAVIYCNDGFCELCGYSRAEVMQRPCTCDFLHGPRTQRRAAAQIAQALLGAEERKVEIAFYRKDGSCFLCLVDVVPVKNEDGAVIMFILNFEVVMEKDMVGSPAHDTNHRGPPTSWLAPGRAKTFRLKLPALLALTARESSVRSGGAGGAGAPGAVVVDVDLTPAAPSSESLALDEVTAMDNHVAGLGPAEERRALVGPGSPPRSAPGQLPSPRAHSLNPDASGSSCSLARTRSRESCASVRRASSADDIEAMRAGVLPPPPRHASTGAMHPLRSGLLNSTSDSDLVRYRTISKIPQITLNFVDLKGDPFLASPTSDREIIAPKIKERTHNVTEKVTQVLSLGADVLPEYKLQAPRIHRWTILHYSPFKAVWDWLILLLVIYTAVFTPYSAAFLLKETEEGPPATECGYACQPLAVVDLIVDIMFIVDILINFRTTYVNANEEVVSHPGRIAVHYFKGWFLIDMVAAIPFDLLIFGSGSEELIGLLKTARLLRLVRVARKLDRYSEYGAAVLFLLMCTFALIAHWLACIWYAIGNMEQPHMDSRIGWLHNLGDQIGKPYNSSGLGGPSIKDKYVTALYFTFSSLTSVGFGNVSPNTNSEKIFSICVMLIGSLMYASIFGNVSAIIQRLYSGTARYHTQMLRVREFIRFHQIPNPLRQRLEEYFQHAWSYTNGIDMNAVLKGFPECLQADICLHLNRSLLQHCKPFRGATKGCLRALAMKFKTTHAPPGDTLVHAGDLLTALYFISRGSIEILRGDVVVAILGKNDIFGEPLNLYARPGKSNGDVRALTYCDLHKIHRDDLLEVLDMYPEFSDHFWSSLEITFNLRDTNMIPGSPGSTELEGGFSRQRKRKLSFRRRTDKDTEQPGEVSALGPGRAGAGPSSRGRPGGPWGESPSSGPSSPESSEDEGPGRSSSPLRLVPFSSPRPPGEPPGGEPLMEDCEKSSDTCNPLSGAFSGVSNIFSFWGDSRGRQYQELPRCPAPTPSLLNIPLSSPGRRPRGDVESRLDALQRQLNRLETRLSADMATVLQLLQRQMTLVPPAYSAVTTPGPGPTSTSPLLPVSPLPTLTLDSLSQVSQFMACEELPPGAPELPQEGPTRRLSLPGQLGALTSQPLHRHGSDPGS

This test addresses human ether-à-go-go-related gene (hERG) potassium channel (human, UniProt Q12809). As to the kind of experiment: primary screen, population patch clamp on CHO cells stably expressing hERG; higher = less effect of the substance.
`Cc1ccc(-c2cc(C(=O)NCCc3ccccn3)c3ccccc3n2)c(C)c1`: the “hERG current change (%, negative = inhibition) at 1uM” value came out at -13.8%.

Consider `COc1ccc(CCNC(=O)c2cc3c(=O)n4cccc(C)c4nc3n(Cc3ccco3)c2=N)cc1OC`, for which the “hERG current change (%, negative = inhibition) at 1uM” value is listed as -21.8%.

For `CC(C)Cn1c(-c2ccc(F)cc2)n[nH]c1=S`, the “hERG current change (%, negative = inhibition) at 1uM” value was found to be 11.6%.

Consider `C/C(=N/NC(=O)c1ccc(Br)o1)c1ccc(C)o1`, for which the “hERG current change (%, negative = inhibition) at 1uM” value was 0.861%.

For `O=c1c2ccccc2n2cnnc2n1-c1ccccc1`, the “hERG current change (%, negative = inhibition) at 1uM” value amounted to 2.26%.

On to `CCN(CC)C(=O)CN1CCC(c2nc3cc(C)c(C)cc3[nH]2)CC1`, for which the “hERG current change (%, negative = inhibition) at 1uM” value is recorded as 11.1%.

`O=C(CN1CCCCCC1)NCc1ccccc1`: the “hERG current change (%, negative = inhibition) at 1uM” value stood at 11.8%.

On to `c1coc(CNc2ncnc3sc4c(c23)CCCCC4)c1`, for which the “hERG current change (%, negative = inhibition) at 1uM” value is recorded as -16%.

Consider `CCc1ccc(NC(=O)Nc2cccs2)cc1`, for which the “hERG current change (%, negative = inhibition) at 1uM” value was determined as 21.2%.

For `CCN(CCCNC(=O)CCn1c(=S)[nH]c2cc3c(cc2c1=O)OCO3)c1cccc(C)c1`, the “hERG current change (%, negative = inhibition) at 1uM” value is 11.5%.

Turning to `CC(C(=O)Nc1cccc(S(=O)(=O)N2CCOCC2)c1)N1CCN(C/C=C/c2ccccc2)CC1` (centres unmarked), the “hERG current change (%, negative = inhibition) at 1uM” value was determined as -32.5%.

On to `Brc1cccc(CNc2nc3ccccc3n2CCN2CCOCC2)c1`, for which the “hERG current change (%, negative = inhibition) at 1uM” value is -56.7%.

For `Cc1ccc(Nc2nc(N)nc(CN3CCN(C)CC3)n2)cc1`, the “hERG current change (%, negative = inhibition) at 1uM” value was determined as 4.62%.

As to `COC(=O)c1ccc(NC(=O)C2C3CCC(C3)C2C(=O)O)cc1` (centres unmarked), the “hERG current change (%, negative = inhibition) at 1uM” value amounted to 3.27%.

For `CCCCc1nc(NCC2CCCO2)c(C#N)c2c1COC(C)(C)C2` (centres unmarked), the “hERG current change (%, negative = inhibition) at 1uM” value is on record as 6.42%.

As to `COc1cc2c(c(OC)c1OC)-c1c(cc(OC)c(OC)c1OC)C[C@H](C)[C@H](C)C2`, the “hERG current change (%, negative = inhibition) at 1uM” value worked out at -22.5%.

As for `Cn1c(=O)[nH]c(=O)c2c1nc(SCCN1CCCCC1)n2Cc1ccccc1`, the “hERG current change (%, negative = inhibition) at 1uM” value is -81.6%.

Regarding `OCCOCCn1c(C2CCCN2c2nc(-c3ccc(F)cc3)cs2)nc2cc(Cl)c(Cl)cc21` (centres unmarked), the “hERG current change (%, negative = inhibition) at 1uM” value is on record as -0.144%.

Turning to `CC(C)(C)c1ccc(C(=O)C2CCCN(C3CCC3)C2)cc1` (centres unmarked), the “hERG current change (%, negative = inhibition) at 1uM” value came to 10.7%.

Regarding `CC1CN(C(=O)c2c(Br)cnn2C)CC(C)O1` (centres unmarked), the “hERG current change (%, negative = inhibition) at 1uM” value is given as 4.32%.

`CC(=O)c1cccc(Nc2cc(C)nc3ccc(C)cc23)c1.Cl`: the “hERG current change (%, negative = inhibition) at 1uM” value came to -13.7%.

For `CCCCOc1ccc(CSC(=N)N)cc1[N+](=O)[O-].Cl`, the “hERG current change (%, negative = inhibition) at 1uM” value was -26.4%.

Regarding `COc1ccc(-n2c(Cc3cccn3C)nnc2SCC(=O)Nc2ccccc2OC)cc1`, the “hERG current change (%, negative = inhibition) at 1uM” value was -4.23%.
